High-throughput results as filed in PubChem.
Most compounds without a hit are left out; they make up all but 10% or so of the library.
KinaseGlo FLuc – Kinase-Glo luciferase inhibition (counter-screen); 200,000 compounds, 0.28% hits; Kinase-Glo luciferase, ATP luminescence, 8 min; Q27757; AID 1379; Potency, µM (highest dose often 38.3 µM), for inactives: top-dose activity change, negative = inhibition, usual class: inhibitors; active means well fitted inhibition curve with a large enough effect; inconclusive means small, poorly fitted or top-dose-only effect; further: potency means the concentration at half of the fitted maximal effect; nearly all actives have a fitted effect of over 60% in size
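Compound is pinned into ATP-containing buffer (10 uM ATP, imidazole pH 7.2, 7 mM MgCl2). Kinase-Glo luciferase reagent is then added. Light output is recorded following an 8-min room-temperature incubation.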
HPGD inh – blocks human HPGD enzyme activity; Potency, µM, for the others: at the top dose activity change, negative = inhibition, most hits filed as inhibitors; 150,000 compounds, 4.3% hits; P15428; purified HPGD, NADH fluorescence kinetic, PGE2 substrate; further: potency means the concentration at half of the fitted maximal effect
Target sequence (P15428 whole entry, looked up): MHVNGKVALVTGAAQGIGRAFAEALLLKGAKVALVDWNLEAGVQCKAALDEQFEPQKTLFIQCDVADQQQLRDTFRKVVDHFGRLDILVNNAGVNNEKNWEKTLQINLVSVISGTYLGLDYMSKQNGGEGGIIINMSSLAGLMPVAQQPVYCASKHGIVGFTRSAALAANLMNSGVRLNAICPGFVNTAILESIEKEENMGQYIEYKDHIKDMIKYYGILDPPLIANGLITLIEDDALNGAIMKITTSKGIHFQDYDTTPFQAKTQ
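NADH formation kinetics: reaction with 30 uM PGE2 and 1 mM NAD+ (final), 20 nM enzyme, Tris-HCl pH 8 with Tween 20, after 15 min compound preincubation at room temperature. Fluorescence change, last versus first of five reads.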
LMNA splice mod – modulators of lamin A splicing. 200,000 compounds, 0.01% hits. HeLa LMNA splicing GFP/RFP minigene ratio, 48 h. Potency, µM (top dose mostly 46.1 µM), for inactives: top-dose ratio change, negative = inhibition, hits mostly inhibitors; active means well fitted inhibition curve with a large enough effect in the signal ratio, with a control signal flat, not every such curve was filed as active; inconclusive means small, poorly fitted or top-dose-only effect, or effect the other way, or a change in a side signal; the % refers to the signal ratio; further: potency means the concentration at half of the fitted maximal effect
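Read-out is the ratio of GFP to DsRed2 object intensity, acquired by 488 nm laser-scanning cytometry on HeLa lamin A-EGFP minigene reporter cells. Compound incubation 48 hrs at 37 °C in Opti-MEM with 2% FBS; DMSO 0.5% final.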
PNC inhibitor – perinucleolar compartment assembly inhibition | PC3M PTB-GFP, PNC prevalence imaging, 16 h; active compounds read low | activity change (PNC), negative = inhibition, % at 10 µM | 140,000 compounds, 3.1% hits | AID 2417;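 active means readout at or below -70, meaning at least 70% loss of cells showing the perinucleolar compartment, a nuclear body marking cancer cells; inconclusive means readout between -30 and a set limit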;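 further: plate controls were DMSO wells for no effect and camptothecin positive control wells for full effect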
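Read-out is percentage of cells bearing a perinucleolar compartment, from automated 20x imaging of fixed, Hoechst-stained PC3M PTB-GFP cells. Cells were seeded 4 h, then exposed 16 h to compound (23 nl of library stock) in duplicate plates.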
ALDH1A1 inh – inhibitors of human aldehyde dehydrogenase 1A1; Purified ALDH1A1, NADH fluorescence, propionaldehyde substrate; Potency, µM (top dose mostly 75.3 µM), for inactives: at the top dose activity, negative = inhibition, actives largely listed as inhibitors; 220,000 compounds, 7.3% hits;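 further: potency means the concentration at half of the fitted maximal effect; plate controls were no enzyme wells and a reference inhibitor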
Active calls of the source: *; ? = inconclusive; / = no result given; [ ] = remark or other dose. Unless noted, the call rests on the fitted dose curve; in most records, active means well fitted inhibition curve with a large enough effect (not every such curve was filed as active); inconclusive means small, poorly fitted or top-dose-only effect, or another doubt; inactive means no such curve, though single readings can be large or run the other way. Unless noted, on the % scale 0 is the no-effect control and ±100 the full control effect.

SMILES	KinaseGlo FLuc	HPGD inh	LMNA splice mod	PNC inhibitor	ALDH1A1 inh
CCCCNC(=O)CSc1nc2ccccc2n1S(=O)(=O)c1ccc(Br)cc1	3%	2.5µM*	6%	-2	10%
O=C(CCS(=O)(=O)c1cccc2nonc12)Nc1ccc(F)cc1F	/	/	-3%[46 µM]	/	/
Cc1ccccc1-n1c(=O)cc(N2CCc3ccccc3C2)[nH]c1=O	1%	-12%	-3%	?	?
CCOC(=O)c1sc(N)c(C(=O)Nc2ccccc2OC)c1C	-3%	/	-10%[9.22 µM]	/	4.5µM*
CCOc1ccc(-c2nn(-c3ccccc3)cc2/C=C2\SC(=S)N(C3CCS(=O)(=O)C3)C2=O)cc1 (stereo not drawn)	-2%	-4%	-6%	-1	4%
Cc1ccc2c(C)c(C(=O)N3CCC(c4nc5ccccc5s4)CC3)oc2c1C	/	/	-2%[46 µM]	/	/
CC(=O)Nc1ccc(N2C(=O)CC(Sc3nc4ccccc4s3)C2=O)cc1 (stereo not drawn)	0%	/	/	/	0.71µM*
Cc1ccc(-n2c(C)cc(/C=N/Nc3ccc([N+](=O)[O-])cn3)c2C)cc1	-6%	-5%	9%	14	10µM*
O=C(NC1(C(F)(F)F)C(=O)Nc2c1c(=O)[nH]c(=O)n2CCc1ccccc1)c1ccc(Cl)cc1 (stereo not drawn)	/	/	14%[46 µM]	/	/
COc1cc(-c2noc(C3CC(=O)N(c4cc(C)ccc4C)C3)n2)cc(OC)c1OC (stereo not drawn)	/	/	-11%[46 µM]	/	/
COc1cc(OC)nc(NC(=O)CN2CCN(c3ccc(F)cc3)CC2)n1	-1%	-9%	3%	-24	2%
CC1CC2(CCCCC2)N2C(=O)C(=O)c3cccc1c32 (stereo not drawn)	-2%	-8%	5%	50	0.045µM*
Nc1nc(Nc2ccccc2)nc2ccccc12	11µM*	-10%	1%	11	14%
COc1cccc(C(=O)N2CCC(O)(c3cccnc3)CC2)c1	-1%	/	?	/	1%
CC(=O)OCC(=O)[C@@]12OC(C)(C)O[C@@H]1C[C@H]1[C@H]3C[C@H](F)C4=CC(=O)C=C[C@@]4(C)[C@]3(F)[C@H](O)C[C@@]12C	1%[17.1 µM]	-4%	?	/	-8%[20.9 µM]
Cc1ccc(-c2nc3s/c(=C\c4ccco4)c(=O)n3n2)cc1	-11%	-7%	?	-12	6%
CCOC(=O)c1ccc(N2CC3=C(C2=O)C(c2ccc(OC)cc2)NC(=O)N3C)cc1 (stereo not drawn)	/	/	-2%[46 µM]	/	/
O=S(=O)(Nc1ccc(Cl)cc1)c1ccc(N2CCOCC2)c(NC(=S)NC2CC2)c1	-1%	/	-3%[46 µM]	/	8.9µM*
COc1ccc(Cl)cc1NC(=O)c1c(NCc2ccc(C)o2)sc2c1CCC(C)C2 (stereo not drawn)	/	/	-2%[46 µM]	/	/
O=C(NCc1ccccc1)c1cnc2sc(N3CCCC3)nn2c1=O	/	/	-8%[46 µM]	/	/
CS(=O)(=O)N1CCc2cc(-c3csc(NCC4CCCO4)n3)ccc21 (stereo not drawn)	1%	40µM*	-2%	?	14µM*
Cc1cccc(NC(=O)c2cc3c(=O)n4ccccc4nc3n2C)c1C	/	/	4%[46 µM]	/	/
CC(=O)OC[C@@H]1O[C@@H](O/N=C2/C[C@@H](O)[C@@H](O)[C@@H]3[C@@H]4C(=O)N(Cc5ccccc5)C(=O)[C@H]4CC[C@H]23)[C@H](OC(C)=O)[C@H](OC(C)=O)[C@@H]1OC(C)=O	/	/	/	/	-6%[13.5 µM]
CCN(CC)C(=O)c1sc2c(c1C)c(=O)n(-c1ccc(Cl)c(Cl)c1)c(=O)n2Cc1ccccc1C#N	/	/	9%[46 µM]	/	/
O=C(c1ccc2c(Cl)c3c(nc2c1)CCCC3)N1CCN(c2ccc(F)cc2)CC1	0%	-13%	?	7	-7%
SMILES	KinaseGlo FLuc	HPGD inh	LMNA splice mod	PNC inhibitor	ALDH1A1 inh
Brc1cccc(-c2nnc3n2CCCCC3)c1	-9%	6.3µM*	1%	-26	-12%
Cc1ccc(C(=O)c2ccccc2C(=O)O)cc1C	2%	/	/	/	20%
COc1ccc(CNC(=O)COC(=O)c2ccccn2)cc1	0%	/	3%[46 µM]	/	25µM*
CC1=C(C)CC(C(=O)N2CCN(Cc3ccccc3)CC2)C(C(=O)O)C1 (stereo not drawn)	7%	-6%	-6%	30	14µM*
Cc1ccc(NC(=O)c2cc(N3C(=O)CCC3=O)ccc2N2CCOCC2)cc1	0%	/	19%[46 µM]	/	-1%
O=C(NCc1cn2ccsc2n1)c1c(F)cccc1Cl	3%	8.9µM*	-3%	29	1%
C/C(CC1(O)C(=O)N(C)c2ccccc21)=N\O (stereo not drawn)	-3%	-13%	6%	7	5%
O=C(O)CSCC(=O)NCc1ccccc1	1%	-4%	4%	6	-11%
N#Cc1cc2c([nH]c1=S)CCCCCC2	1%	7.9µM*	8%	-10	10µM*
CN1CCCC[C@@H]1CCN1CCCCC1	0%[7.66 µM]	0%	/	/	12%[13.5 µM]
CCOc1ccc(-c2cc(CCCC(=O)N3CCN(c4ccc(OC)cc4)CC3)no2)cc1	0%	-24%	?	26	20µM*
O=C(CCCSc1nc2ccccc2s1)NCc1ccc2c(c1)OCO2	1%	-24%	-18%	?	3.5µM*
O=C(C1=C[C@@H](c2ccccc2)C[C@@H](OCc2ccc(CO)cc2)O1)N1CCCCCCC1	/	/	/	/	25µM*
C/C(=C\c1ccccc1)CN1CCC(C(=O)N2CCCCC2)CC1	11%	14µM*	4%	-16	?
CCCn1c(C)nc2c(NC(C)CN(C)C)nc(C)nc21 (stereo not drawn)	-4%	-4%	/	/	10%
CCOC(=O)C1CCCN(C2CC(=O)N(c3ccc(C)c(C)c3)C2=O)C1 (stereo not drawn)	-1%	-4%	0%	?	10µM*
COc1ccc(Cn2nnnc2CN(Cc2cc3ccc(C)cc3[nH]c2=O)C2CCCC2)cc1	-4%	-5%	?	22	22µM*
Cn1c(=O)c2sccc2n2c(CCCC(=O)NCc3ccc4c(c3)OCO4)nnc12	0%	-28%	6%	-100*	-7%
CCOC(=O)N1CCC(NC(=O)c2ccc3c(=O)n4c(nc3c2)CCCC4)CC1	-1%	-6%	9%	-19	2µM*
